Screening data as filed in PubChem BioAssay.
An excerpt weighted towards active compounds, which were near 19% of everything screened.
HT1080-NT tox: kills 2HG-producing HT-1080-NT fibrosarcoma cells; AID 686970; HT-1080-NT fibrosarcoma viability, CellTiter-Glo ATP luminescence, 48 h; Potency, µM (highest dose often 46.1 µM), for the others: top-dose activity, negative = less viability, usual class: cytotoxic; 1.6% of 360,000 active;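 note: NT is the 2HG producing partner of a matched IDH1 knockdown line; potency is the fitted concentration of half-maximal effect; 0% = DMSO-treated cells and -100% = media-only wells without cells; nearly all actives have a fitted effect of over 55% in size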
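Compounds were tested in concentration-response format on HT-1080-NT cells for 48 hours at 37 degrees C. Cell viability came from CellTiter-Glo luminescence; curves were classified by r2, response magnitude and activity.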
HT1080 IDH1KD tx: kills HT-1080 cells with IDH1 knockdown; 2% of 360,000 active; HT-1080 IDH1 knockdown viability, ATP luminescence, 48 h; Potency, µM (top dose mostly 46.1 µM), without a hit: at the top dose activity, negative = toxicity, actives largely listed as cytotoxic; AID 686971;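 note: potency is the fitted concentration of half-maximal effect; 0% = DMSO wells and -100% = cell-free medium wells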
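In this qHTS, HT-1080 cells depleted of IDH1 are exposed for 48 h at 37 °C to compound titrations. Toxicity is scored from CellTiter-Glo luminescence, with DMSO as full viability and medium alone as none.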
IL-1B inflam inh: inflammasome signaling inhibition, IL-1 beta readout | activity change, % at 57.5 µM | AID 743279 | 4.7% of 360,000 active | THP-1 LPS/ATP IL-1B secretion, AlphaLISA, 16 h; stronger effect = lower value; in the data active = activity change below about -50%; inconclusive = mostly about -30% to -49%
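Secreted IL-1B measured by AlphaLISA bead assay after 16 h compound exposure of THP-1 cells; compounds (final up to 57.5 uM) added 1 h before LPS (250 ng/mL) and ATP (1.25 mM) stimulation; lower signal means less secretion.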
DT40 TDP1 CPT: growth inhibition of DT40 Tdp1-/-;hTDP1 cells with camptothecin (screen for TDP1 inhibitors). Potency, µM (series often up to 46.2 µM), for the others: top-dose activity change, negative = growth inhibition, most hits filed as inhibitors. chicken DT40 Tdp1-/-;hTDP1 cells + 20 nM CPT, ATP luminescence, 48 h. 12% of 420,000 active. AID 686979; note: potency is the fitted concentration of half-maximal effect; nearly all actives have a fitted effect of over 55% in size
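Chicken DT40 Tdp1-/- cells stably complemented with human TDP1 were seeded at 400 cells/well in medium containing 20 nM camptothecin, exposed to pin-transferred compounds, and grown at 37 °C for at least 48 hr. Viability was read as ATP luminescence.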
TDP1 cell noCPT: qHTS for Inhibitors of human tyrosyl-DNA phosphodiesterase 1 (TDP1): qHTS in cells in absence of CPT; AID 686978, 2013; Potency, µM (doses to about 46.2 µM), inactives show at the highest dose activity change, negative = growth inhibition, hits mostly inhibitors; 15% of 420,000 active; DT40 Tdp1-/- hTDP1 cells, no CPT, ATP luminescence, 48 h; note: potency is the fitted concentration of half-maximal effect; nearly all actives have a fitted effect of over 55% in size
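Chicken DT40 Tdp1-/- cells stably complemented with human TDP1 were seeded at 400 cells/well with DMSO in place of 20 nM camptothecin. After compound pinning, cells grew at least 48 hr at 37 °C; viability read by CellTiter-Glo luminescence.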
* hit, by the source's call; ? = inconclusive; nt = not tested or not shown; [ ] = remark or other dose. Unless noted, calls come from the whole dose curve; as a rule, active = well fitted curve in the direction sought with a large enough effect; inconclusive = small, poorly fitted or top-dose-only effect, or another doubt; inactive = no such curve, though single readings can be large; an effect the other way counts as inactive or inconclusive. Unless noted, % is set by controls: 0 for no effect and ±100 for the full control effect.

SMILES	HT1080-NT tox	HT1080 IDH1KD tx	IL-1B inflam inh	DT40 TDP1 CPT	TDP1 cell noCPT
CC1(c2ccccc2)C(C#N)C(=O)NC(=O)C1C#N (centres undefined)	11%	20%	8	-1%	0%
O=S(=O)(Nc1cccc(-c2ccc3nncn3n2)c1)c1cccc(F)c1	-5%	0%	10	-24%	-18%
CCCOc1ccc(-c2csc(NC(=O)CN3C(=O)CCC3=O)n2)cc1	7%	10%	24	-22%	1%
COc1cc2c(cc1OC)C(c1cccs1)N(C(=S)NC(C)C)CC2 (centres undefined)	?	-11%	-27	?	15µM*
CN(C)Cc1nc2ccccc2c(=O)n1Cc1nc(-c2cc3ccccc3o2)cs1	-13%	?	32	?	18µM*
C[C@]1(C(=O)NCCCNc2ncc(C(F)(F)F)cc2Cl)C=C[C@@H](Cc2ccccc2)N1C(=O)c1ccccc1	-19%	-21%	?	?	26µM*
CCC(C)S(=O)(=O)c1oc(-c2ccc(F)cc2)nc1S(=O)(=O)c1ccc(F)cc1 (centres undefined)	nt	nt	nt	0.58µM*	1µM*
COc1ccc2nc(N3CCCC3)[nH]c2c1	-2%	3%	8	-8%	-4%
CCc1cccc(NC(=O)c2cnn(-c3ccccc3)c2C)c1	-16%	-1%	?	-18%	-25%
Cc1ccccc1Nc1nc(N)nc(CSc2nc3ccccc3c(=O)n2CCCO)n1	?	-20%	-3	?	18µM*
CNS(=O)(=O)c1cccc(C(=O)OCC(=O)N2CCCC2)c1	22%	?	12	5%	-17%
CCCCCN(C(=O)CCC(=O)OCC(=O)N(C)Cc1ccc(C)cc1)c1c(N)n(CCCC)c(=O)[nH]c1=O	14%	23%	-11	-17%	0%
Cc1c(Cl)cccc1-c1ccc(CNc2ccc3[nH]c(=O)[nH]c3c2)o1	nt	nt	nt	3.3µM*	?
COc1ccc(C2CC(=O)Nc3n[nH]c(-c4ccccc4)c32)cc1OC (centres undefined)	?	2%	28	-4%	5%
O=C(NCc1ccccc1F)C1CCCN1C(=O)Nc1ccc(Cl)cc1 (centres undefined)	1%	-3%	11	4%	-6%
Cc1ccc2oc(=O)c3cnn(CC(=O)NCCN(C)C)c3c2c1	7%	4%	-7	-4%	-4%
Nc1ccc(C(=O)NN2C(=O)[C@H](Cl)C2c2ccc(Cl)cc2)cc1 (some centres undefined)	?	18µM*	-104*	3.7µM*	3.7µM*
COc1ccccc1CNC(=O)COC(=O)CCN=C1NS(=O)(=O)c2ccccc21	4%	1%	10	14%	6%
CC1CCCC(C)N1/N=C/c1cccc(Br)c1 (centres undefined)	-9%	3%	6	-15%	-14%
COc1ccc(S(=O)(=O)N2CCCC2)c2ccccc12	0%	-8%	-2	-30%	-20%
N#CC1=C(N)Oc2cc3ccccc3cc2C1c1cccs1 (centres undefined)	?	?	0	11µM*	11µM*
Cc1cccc(NC(=O)c2sc3nc4c(c(-c5cccs5)c3c2N)CN(C)CC4)c1	-5%	-13%	-86*	?	?
CCN(CC)CCCNC(=O)CSc1nc2nc(C)c(Cc3c(F)cccc3Cl)c(C)n2n1	nt	nt	nt	?	6.5µM*
CCOC(=O)N1CCN(C/C(Cl)=C/c2ccccc2)CC1	4%	-2%	-2	2%	-15%
CN(C(=O)c1cnc(N2CCN(c3ncccn3)CC2)c2ccccc12)c1ccc(Cl)cc1	-3%	-10%	-84*	?	21µM*
CN(CC(=O)Nc1ccccc1Br)C(=O)c1n[nH]c2ccccc12	?	-12%	16	-13%	-15%
Cc1ccc(CN2CCSc3ccc(C(=O)NC4CCN(Cc5ccccc5)CC4)cc32)cc1	-1%	-1%	-82*	7.3µM*	8.2µM*
Cc1ccc(S(=O)(=O)CCC(=O)Nc2nnc(-c3cccs3)o2)cc1	-1%	-4%	-61*	?	16µM*
